Bioassay records as filed in PubChem BioAssay.
WRN inhibitor: blocks human WRN helicase. Q14191. WRN helicase unwinding, fluorescent forked duplex, kinetic. Potency, µM (top dose mostly 114 µM), hits mostly inhibitors. 0.46% of 360,000 active. AID 651768; note: nearly all actives have a fitted effect of over 55% in size
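WRN at 20 nM final preincubated with compound 15 min at room temperature; reaction started with 100 nM fluorophore/quencher forked duplex oligonucleotide and 2 mM ATP final. Unwinding followed kinetically by red fluorescence (ex 525, em 598 nm).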
Pol kappa inh-1: inhibitors of human DNA polymerase kappa; 0.53% of 400,000 active; Q9UBT6; Potency, µM (highest dose often 107 µM), actives largely listed as inhibitors; purified Pol kappa, fluorescent DNA synthesis assay, 10 min
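Readout: fluorescence, taken kinetically at 0 and 10 min. Conditions: 10 nM Pol kappa, 15 min RT compound preincubation, 50 nM substrate final. Controls: enzyme-free buffer wells.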
POLB inh: DNA polymerase beta (human) inhibition; P06746; Pol beta primer extension/strand displacement, fluorescence kinetic; Potency, µM (doses to about 114 µM), actives largely listed as inhibitors; 1.3% of 340,000 active
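Pol beta (10 nM) and compounds were preincubated 15 min at room temperature, then 50 nM substrate (final) started primer extension/strand displacement. Reads were taken at 0 and 10 min; concentration-response data were fitted to a four-parameter Hill equation.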
POLI inh: inhibitors of human DNA polymerase iota; AID 588590; Potency, µM (titrated, usually from 115 µM), most hits filed as inhibitors; Pol iota fluorescent replication assay, 10 min; Q9UNA4; 1% of 390,000 active
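Fluorescent replication assay read twice, at 0 min and 10 min after adding 50 nM (final) substrate. Enzyme (10 nM) and compounds were first incubated 15 min at room temperature; enzyme-free buffer wells were negative controls.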
FEN1 inhibitor: blocks human flap endonuclease 1; P39748; Recombinant FEN1 flap cleavage, fluorescence, 15 min; Potency, µM (series often up to 114 µM), usual class: inhibitors; 0.35% of 390,000 active; note: nearly all actives have a fitted effect of over 65% in size
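Reaction started by adding substrate (50 nM final) to 10 nM enzyme after 15 min room-temperature compound preincubation. Reads at 0 and 15 min, with data normalized and fitted to a four-parameter Hill equation.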
Pol eta inh-1: DNA polymerase eta (human) inhibition. Potency, µM (doses to about 114 µM), hits mostly inhibitors. AID 588591. recombinant Pol eta, fluorescent DNA replication assay. 1.2% of 390,000 active. Q9Y253
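Pol eta (10 nM) was preincubated with compounds for 15 min at room temperature, after which fluorescent replication substrate (50 nM final) was added to start the reaction. Fluorescence was read kinetically at 0 and 10 min.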
Pol kappa inh-2: confirmation of human DNA polymerase kappa inhibitors; shares compounds with Pol eta inh-1; Potency, µM, actives largely listed as inhibitors; purified Pol-kappa, fluorescent strand-displacement substrate; 76% of 920 active
Pol eta inh-2: Pol eta (human) inhibition, cherry-pick confirmation; shares compounds with Pol eta inh-1; Pol eta primer extension, TAMRA/BHQ fluorescence, 10 min; Potency, µM, usual class: inhibitors; 64% of 2,600 active
Large screens that a line does not name were inactive (follow-up assays come after a bar, where shown). Compounds with a hit are over-represented: about 2.4% of the library has one in this group of screens. Calls come from the whole dose curve; as a rule, active = well fitted curve in the direction sought with a large enough effect; inconclusive = small, poorly fitted or top-dose-only effect, or another doubt; inactive = no such curve, though single readings can be large; an effect the other way counts as inactive or inconclusive.

CC(C)c1ccc(NS(=O)(=O)c2ccc3[nH]cc(C(=O)NCC4CCCO4)c(=O)c3c2)cc1 (stereo not drawn)	POLB inh 31.6µM, POLI inh 79.4µM, Pol eta inh-1 89.1µM (no result: WRN inhibitor) | Pol kappa inh-2 37.7 | Pol eta inh-2 inconclusive
CCN(CC)c1nc(C#N)nc(N2CCOCC2)n1	none (no result: WRN inhibitor, POLB inh, Pol eta inh-1)
Cc1ccc(-n2nc3ccc(NC(=O)/C=C/c4ccco4)cc3n2)cc1	Pol kappa inh-1 inconclusive, POLB inh 32µM, POLI inh 25µM, Pol eta inh-1 inconclusive | Pol eta inh-2 inconclusive
COc1ccc(N=C2NC(=O)/C(=C\C=C\c3ccco3)S2)cc1	WRN inhibitor 22µM, Pol kappa inh-1 inconclusive, POLB inh 10µM, POLI inh inconclusive, FEN1 inhibitor inconclusive, Pol eta inh-1 40µM | Pol eta inh-2 inconclusive
CCc1ccc(CNC(=O)c2ccc(NC(=O)N3CC(C)Sc4ccccc43)cc2)cc1 (stereo not drawn)	none (no result: WRN inhibitor)
CCOc1ccc(C(=O)Nc2cc(NC(=O)c3ccc(OCC)c(Cl)c3)cc(C(=O)O)c2)cc1Cl	POLB inh 18µM, POLI inh inconclusive, FEN1 inhibitor inconclusive, Pol eta inh-1 32µM | Pol kappa inh-2 21
COc1cc(-c2cc(=O)c3c(O)c(OC)c(OC)cc3o2)cc(OC)c1O	WRN inhibitor inconclusive, Pol kappa inh-1 79µM, POLB inh 28µM, POLI inh inconclusive, Pol eta inh-1 22µM | Pol eta inh-2 67
Cc1ccc(/C=C2/NC(=O)N(Cc3ccc(Br)cc3)C2=O)o1	WRN inhibitor inconclusive
COc1ccccc1NC(=O)CSc1nc2c(oc3ccccc32)c(=O)n1-c1ccc(C)cc1	none (no result: WRN inhibitor)
COc1ccc(CNC(=O)CN(c2ccccc2OC)S(=O)(=O)c2ccc(C)cc2)cc1	none (no result: WRN inhibitor)
COc1ccc(N2Cc3cccc(C(=O)Nc4cc(C)cc(C)c4)c3C2=O)cc1	Pol kappa inh-1 inconclusive, POLB inh 10µM, POLI inh 70.8µM, Pol eta inh-1 79.4µM (no result: WRN inhibitor) | Pol kappa inh-2 42.3 | Pol eta inh-2 inconclusive
COc1ccc(C(=O)CCc2ccccc2)c(O)c1	none (no result: POLB inh)
Cc1ccc(NC(=O)CCn2c(=O)c3cccn3c3ccccc32)c(Cl)c1	none (no result: WRN inhibitor)
O=c1[nH]c(=S)[nH]c2n[nH]nc12	none (no result: WRN inhibitor, POLB inh, Pol eta inh-1)
CCC(=O)N1c2ccc(S(=O)(=O)NCc3ccc(F)cc3)cc2CC1C (stereo not drawn)	none (no result: WRN inhibitor)
S=c1[nH]nc(-c2cc(-c3ccccc3)n[nH]2)n1/N=C/c1cccc(Cl)c1	WRN inhibitor 50µM, Pol kappa inh-1 inconclusive, POLB inh 7.1µM, POLI inh 25µM, FEN1 inhibitor inconclusive, Pol eta inh-1 40µM | Pol eta inh-2 27
CCc1nn(CC(=O)NCc2cccc(OC)c2OC)c(=O)c2cc3occc3n12	none (no result: WRN inhibitor, Pol eta inh-1)
O=C(CCS(=O)(=O)c1ccc(Br)cc1)Nc1cc(F)ccc1F	Pol kappa inh-1 inconclusive, POLB inh 18µM, Pol eta inh-1 inconclusive | Pol kappa inh-2 42
CCn1cc(C(=O)N(C)c2ccc(C(C)C)cc2)c2cc(OC)c(OC)cc2c1=O	none (no result: WRN inhibitor)
CC(=O)Nc1ccc2c(O)cc(S(=O)(=O)O)cc2c1	Pol kappa inh-1 inconclusive, POLI inh 20µM, FEN1 inhibitor inconclusive, Pol eta inh-1 32µM (no result: POLB inh) | Pol kappa inh-2 inconclusive | Pol eta inh-2 inconclusive
Cc1ccc(NC(=O)c2cc(-c3cccs3)nc3ccccc23)nc1	POLB inh inconclusive
Cc1ccc2cc(N)ccc2n1	POLB inh inconclusive
COc1cccc(NC(=S)NCCC(c2ccccc2)c2ccccc2)c1	none
COC(=O)C1=C[C@@H](C(=O)OC)C2C3=C(C(=O)[C@@]2(C)NC(=O)c2ccccc2)[C@H](C)n2c(=O)n(C)c(=O)n2[C@@H]3C1 (stereo partly drawn)	none (no result: WRN inhibitor, POLB inh, Pol eta inh-1)
Cc1ccc(NC(=O)NNC(=O)c2cc3ccccc3cc2O)cc1C	POLB inh inconclusive, POLI inh inconclusive
